In PubChem BioAssay AID1863 (Southern Research Specialized Biocontainment Screening …, 2009):
Screen size: about 300,000 compounds; about 480 (0.16%) were called active.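 Rule for the calls: active = inhibition over 29.93%, a cutoff 3 SD above the screen mean, later confirmed by dose response; inconclusive = inhibition over 29.93% but no dose response follow-up; inactive = inhibition at most 29.93% or unconfirmed.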 Not all results are given here. Potency and affinity values are given separately.

Assay: inhibitors of PhoP regulon expression, primary screen, Salmonella Typhimurium, GFP reporter (AID 1863);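 note: 0% = low Mg2+ inducing control and 100% = high Mg2+ repressing control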
Settings: S. Typhimurium PhoP-regulated promoter GFP reporter, 4 h; at 50 µM; hits give high values

inhibition, inactive:
Cn1c(=O)oc2cc(S(=O)(=O)NCCC(=O)N3CCc4ccccc4C3)ccc21 -8.83%, COc1ccc(C(CNS(=O)(=O)c2ccc(F)cc2)N2CCN(C)CC2)cc1 (configuration not stated) 3.53%, NC(=O)COC(=O)C12CC3CC(CC(O)(C3)C1)C2 17.4%, CCOc1ccc(C(C)=O)cc1CSc1nc(C)cc(C)n1 4.1%, CC(=O)c1cccc(NC(=O)NC2CCCCC2)c1 -2.42%, COCCn1c(-c2ccc(Cl)cc2)cnc1SCC(=O)NCCc1ccc(OC)c(OC)c1 12.7%, C=COCCn1c(-c2nonc2N)nc2ccccc21 18.4%, CC(C)CCOC(=O)C[N+](C)(C)CCOC1CC2CCC1(C)C2(C)C (configuration not stated) -2.94%, CCCOC(=O)C[N+](C)(C)CCOC1CC2CCC1(C)C2(C)C (configuration not stated) -23.2%, CCCCOC(=O)C[N+](C)(C)CCOC1CC2CCC1(C)C2(C)C (configuration not stated) -9.77%, CCOC(=O)C[N+](C)(C)CCOC1CC2CCC1(C)C2(C)C (configuration not stated) 6.45%, CC(C)CCNC(=O)C1(c2cccs2)CCOCC1 -3.36%, O=C(NCc1ccccn1)Nc1cccc(Cl)c1Cl 7.04%, O=C1C=C(O)c2cccc(O)c2C1=O 4.81%, O=C1C=C(O)c2c(O)cccc2C1=O 5.73%, CC(=O)c1cccc(NC(=O)CCc2nnc3ccc(N4CCOCC4)nn23)c1 9.13%, Cc1ccc(-c2csc3nc4c5ccccc5c(NCCCN5CCOCC5)nn4c(=O)c23)cc1 2.89%, O=c1c2ccccc2nc2c3ccccc3c(NCCN3CCOCC3)nn12 -8.49%, COc1cccc(/C=N/NC(=O)c2ccc(CN3c4cccc5cccc(c45)S3(=O)=O)cc2)c1 -6.43%, Cc1cc(OCC(O)CNC(C)(C)C)ccc1Cl (configuration not stated) -6.41%, OC(CNCCc1ccc(Cl)cc1)COc1ccc2ccccc2c1 (configuration not stated) 7.14%, Cc1nc(N)nc(N/N=C/c2ccccc2)n1 -5.41%, COCC(C)NS(=O)(=O)c1ccccc1 (configuration not stated) -1.07%, CC(=O)c1cccc(NC(=O)c2sc3nc4n(c(=O)c3c2C)CCCCC4)c1 11.4%, Oc1ccc2ccccc2c1/C=N/Nc1ccccc1 -2.22%, O=C(CN1CCOCC1)N/N=C/c1c(O)ccc2ccccc12 3.4%, NC(=S)N/N=C/c1c(O)ccc2ccccc12 -8.26%, O=C(CN1CCCc2ccccc21)N/N=C/c1c(O)ccc2ccccc12 41.7%, CCc1nccn1CCC(=O)N1CCCC(N2CCN(c3cccc(Cl)c3)CC2)C1 (configuration not stated) -2.69%, CN1CCCN(C(=O)c2cccc3ccccc23)CC1 -0.73%, O=C1CC(C(=O)N2CCN(c3ccc(F)cc3)CC2)CN1CCc1ccccc1 (configuration not stated) 5.66%, CCCN(CC(=O)Nc1ccccc1C)C(=O)COc1ccc2c(c1)CCC2 -2.3%, CN1CCCN(C(=O)c2c(F)cccc2Cl)CC1 -6.36%, CCCS(=O)(=O)N1CCN(C(=O)COc2ccccc2)CC1 1.1%, Cn1c(NC(=O)C[n+]2cc(-c3ccc(Cl)cc3)n3c2CCC3)cc(=O)n(C)c1=O 4.64%, O=C(C[n+]1cc(-c2ccc(Cl)cc2)n2c1CCC2)N1c2ccccc2Sc2ccccc21 17.8%, O=C(C[n+]1cc(-c2ccccc2)n2c1CCC2)N1c2ccccc2Sc2ccccc21 9.1%, O=C(C[n+]1cc(-c2ccccc2)n2c1CCC2)Nc1nc(-c2ccccc2)cs1 2.36%, O=C(C[n+]1cc(-c2ccc(F)cc2)n2c1CCC2)Nc1nc(-c2ccccc2)cs1 14.9%, Cn1c(NC(=O)C[n+]2cc(-c3ccc(F)cc3)n3c2CCC3)cc(=O)n(C)c1=O 4.11%, CC1CCc2c(nc3ncnn3c2N2CC(C)OC(C)C2)C1 (configuration not stated) -10.6%, Cc1ccc(S(=O)(=O)CCC(=O)Oc2ccc(-c3nnco3)cc2)cc1 -2.63%, COc1cccc(CN2CCN(Cc3cc(OC)c(OC)cc3OC)CC2)c1 -6.37%, COc1ccc2cc(C(=O)N/N=C/c3sc4ccccc4c3O)ccc2c1 9.41%, O=C(N/N=C/c1ccccc1F)c1cccc2ccccc12 -1.58%, COc1ccc(C(=O)N/N=C/c2c[nH]c3ccccc23)cc1 4.37%, O=C(N/N=C/c1ccccc1O)c1cccc2ccccc12 7.21%, CCC(=O)N1CCc2cc(Br)cc(S(=O)(=O)CCC(=O)NCCOC)c21 1.63%, COC(=O)[C@@H](NC(=O)Nc1ccc(OC(F)(F)F)cc1)C(C)C -9.58%, O=C1CC(c2ccccc2Cl)Cc2c1cnn2-c1nc2ccccc2s1 (configuration not stated) -5.22%, Cc1nn(C)c(C)c1CN(C)C(=O)CCCC(=O)O -3.44%, CCOc1ccccc1-c1ccc(C(=O)NCc2ccccc2)o1 -2.75%, Cc1c(Cl)cccc1NC(=O)CNC(=O)c1ccc(F)cc1 -6.63%, O=C1C(=O)N(CCO)C(c2cccc(F)c2)/C1=C(\O)c1ccc(Cl)cc1 (configuration not stated) 0.663%, O=C(COC(=O)CCCN1C(=O)c2cccc3cccc(c23)C1=O)Nc1cccc(Br)c1 5.32%, Cc1ccc(C2=NN(CC(=O)NCc3ccccn3)C(=O)CC2)cc1 15.1%, O=C(Nc1cccc(Cl)c1)NC1CCS(=O)(=O)C1 (configuration not stated) 0.08%, CCCCCCCCCCC[N+](C)(C)CC/C=C1/c2ccccc2Sc2ccc(Cl)cc21 0.18%, CCCCCC[N+](C)(C)CC/C=C1/c2ccccc2Sc2ccc(Cl)cc21 -5.82%, CCC(Sc1ccccc1C(=O)O)C(=O)O (configuration not stated) -0.12%, O=C(O)c1ccccc1SSc1ccccc1C(=O)O -0.72%, O=C1C(Cl)=C(Nc2ccccc2)C(=O)c2ccccc21 4.63%, CCNC1=C(Cl)C(=O)c2ccccc2C1=O 22.7%, O=C(CCCN1C(=O)c2ccccc2C1=O)Nc1ccccn1 -1.86%, CCC1(c2ccccc2)NC(=O)N(CC(=O)Nc2cc(S(=O)(=O)N3CCOCC3)ccc2OC(C)C)C1=O (configuration not stated) -0.1%, COc1ccc(C(=O)CCC(=O)NCCc2c[nH]c3ccccc23)cc1 8.52%, Cc1cccc(NS(=O)(=O)c2cccs2)c1 16.6%, Cc1nc([N+](=O)[O-])c(Br)n1CC(=O)c1ccc(F)cc1 7.24%, Cc1nc([N+](=O)[O-])c(Br)n1CC(=O)c1ccc(Br)cc1 8.26%, Nc1cc(Nc2ccccc2)c2nonc2c1[N+](=O)[O-] -3.49%, O=[N+]([O-])c1c(Nc2ccc(O)cc2)cc(Cl)c2nonc12 20%, Nc1cc(N2CCCCCC2)c2nonc2c1[N+](=O)[O-] -3.85%, O=[N+]([O-])c1c(Nc2ccccc2O)cc(Cl)c2nonc12 16.1%, Cc1c(NC(=O)c2ccc(S(=O)(=O)N3CCOCC3)cc2)c(=O)n(-c2ccccc2)n1C -7.51%, OCCC1CN(Cc2cccn2-c2ccccn2)CCN1C1CCCC1 (configuration not stated) -4.15%, COc1ccccc1C(c1nnnn1C1CCCC1)N1CCN2CCCC2C1 (configuration not stated) 2.8%, CCC1(C)Cc2c(sc3nc(SCC(=O)c4ccccc4)[nH]c(=O)c23)CO1 (configuration not stated) -14.9%, Nc1nonc1C(=O)N/N=C/c1cc2c(cc1Br)OCO2 3.06%, Nc1nonc1-n1nnc(C(=O)N/N=C/c2ccc(Br)cc2)c1CSC1=NCCS1 44.3%, Nc1nonc1C(=O)N/N=C/c1ccc(Br)o1 -2.96%, Nc1nonc1-n1nnc(C(=O)N/N=C/c2c(Cl)cccc2Cl)c1CSC1=NCCS1 6.32%, O=C(NCc1ccco1)C1CCCN(S(=O)(=O)c2ccc(Cl)cc2)C1 (configuration not stated) 0.1%, COc1ccc(-c2cccc(NC(=O)COc3ccc(Cl)cc3)c2)nn1 -8.03%, CCCCCCCCCC[n+]1cccc(C(=O)N(CC)CC)c1 11%, CCCCCCCC[n+]1cccc(C(=O)N(CC)CC)c1 7.46%, CCC(=O)NC(=S)Nc1ccc(N2CCN(C(=O)c3ccc(Cl)cc3)CC2)cc1 2.66%, CC(=O)/C=C1\SC(CC(=O)O)C(=O)N1c1ccccc1 (configuration not stated) -3.51%, COc1ccc2nc(SCC(N)=O)cc(C)c2c1 -2.01%, CN1CCCC(CN2c3ccccc3Sc3ccccc32)C1 (configuration not stated) 5.69%, CC1CCN(CC(O)CN2c3ccccc3Sc3ccccc32)CC1 (configuration not stated) 11.3%, O=C(O)c1cccc(N/N=C/c2cc(Br)cc(Br)c2O)c1 -5.01%, Cc1c(N=Cc2cc(Br)cc(Br)c2O)cccc1C(=O)O 20.2%, N#CCCn1nc(-c2ccccc2)c2ccccc2c1=O 0.37%, Cc1ccc(N2C(=O)Nc3ccccc3C2(O)C(=O)N2CCN(c3ccccn3)CC2)cc1C (configuration not stated) 1.22%, O=C(CS(=O)(=O)c1ccccc1)NC1CCCCC1 -0.8%, CC(CC(=O)Nc1ccccc1)NCCCN1CCCC1=O (configuration not stated) -13.5%, COc1ccc(C(=O)Nc2ccccc2C(=O)N2CCCCC2C)cc1 (configuration not stated) -7.49%
